# Results published in the supplement of paper PMC7724964.
# Target: T1, SPSB2 26-221 SPRY (domain begin residue: 26, domain end residue: 221), Q99619
# T1 chain: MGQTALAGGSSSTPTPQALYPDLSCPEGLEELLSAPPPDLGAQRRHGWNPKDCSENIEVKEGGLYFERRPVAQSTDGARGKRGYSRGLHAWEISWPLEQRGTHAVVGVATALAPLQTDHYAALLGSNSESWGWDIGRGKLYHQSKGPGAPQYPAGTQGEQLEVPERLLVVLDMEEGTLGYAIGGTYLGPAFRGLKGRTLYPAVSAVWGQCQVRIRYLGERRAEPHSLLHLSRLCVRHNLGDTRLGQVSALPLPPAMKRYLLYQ
# Assay: phage ELISA signal ratio (GST-PRM binding over GST background); higher = stronger binding of peptide-phage to the PRM
# How it was run: (§1)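 Approximately 48 individual clones from selection rounds 4 and 5 were tested by phage ELISA, and those scoring positive were sequenced. They came from five rounds of selecting an M13 phage library of randomized, cysteine-free, glycine-flanked hexadecapeptides on the gene-8 major coat protein against human peptide recognition domains fused to the C-terminus of glutathione S-transferase (GST) in 96-well plates. Each figure in the table is the ELISA signal on the GST-domain fusion relative to the signal on GST alone.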
row,Binder,phage ELISA signal ratio
1,GFLDPNQNIVRETLIL,34.2
2,AGPDWNHNRLTFNHPQ,35.2
3,EVMYDWNGNASSLLMM,35.3
4,EYTLDENANMEQLWEV,35.8
5,MDWNNNWNHSLESTQN,36.1
6,YPQWLASSRGEMNNNI,36.2
7,GFEFHPVYDWNNNIQK,36.6
8,KKDWNNNIEAWLVGEE,36.6
9,DKYWPVDPNNNMPRFG,37.4
10,RFPMYDHNANLLPLPQ,38.1
11,PEFLDENNNVDVGHTW,38.3
12,MDFTDVNGNLLNAFTA,38.3
13,MEKDMNGNMAVFEMHH,39.2
14,PARDINNNAATAYINV,39.5
15,YEIMENNNWLNNAGVF,40.1
16,HLEQDWNGNWLMNEKD,41.2
17,WDLDWAVSDHNGNVMV,41.6
18,KQDYLNVTDWNNNAVM,44.7

# Target: T2, SPSB4 1-273 SPRY (domain begin residue: 1, domain end residue: 273), Q96A44
# T2 chain: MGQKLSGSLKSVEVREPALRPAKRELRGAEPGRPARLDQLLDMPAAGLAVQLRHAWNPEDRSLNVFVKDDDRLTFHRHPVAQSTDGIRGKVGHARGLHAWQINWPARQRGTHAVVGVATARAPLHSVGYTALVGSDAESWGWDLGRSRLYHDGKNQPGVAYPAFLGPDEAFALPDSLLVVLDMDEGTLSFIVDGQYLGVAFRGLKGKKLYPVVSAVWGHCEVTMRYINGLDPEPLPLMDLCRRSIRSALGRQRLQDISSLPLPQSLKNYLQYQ
# Assay: as above
# How it was run: as §1
row,Binder,phage ELISA signal ratio
1,WDFVGEWDSNNNTVTR,7.05
2,MVQDSINNNNWLVPWV,7.42
3,QMDYNQNMPSIQWARE,8.15

# Target: T3, STAM 1-143 VHS (domain begin residue: 1, domain end residue: 143), Q92783
# T3 chain: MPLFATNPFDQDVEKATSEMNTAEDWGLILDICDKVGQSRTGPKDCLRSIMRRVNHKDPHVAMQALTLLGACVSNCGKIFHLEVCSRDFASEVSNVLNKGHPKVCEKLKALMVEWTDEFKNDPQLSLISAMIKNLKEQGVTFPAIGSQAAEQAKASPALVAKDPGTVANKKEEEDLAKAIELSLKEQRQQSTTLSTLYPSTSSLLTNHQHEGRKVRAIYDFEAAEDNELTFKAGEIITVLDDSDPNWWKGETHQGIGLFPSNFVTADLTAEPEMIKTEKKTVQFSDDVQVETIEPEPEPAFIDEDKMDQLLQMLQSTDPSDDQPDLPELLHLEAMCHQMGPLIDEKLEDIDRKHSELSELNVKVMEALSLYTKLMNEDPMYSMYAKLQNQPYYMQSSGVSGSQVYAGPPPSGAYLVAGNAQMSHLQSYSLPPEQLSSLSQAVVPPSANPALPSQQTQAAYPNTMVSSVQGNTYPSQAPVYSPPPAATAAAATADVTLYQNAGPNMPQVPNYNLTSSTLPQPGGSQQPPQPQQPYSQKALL
# Assay: as above
# How it was run: as §1
row,Binder,phage ELISA signal ratio
1,DQEWLSKPWQFWAMDM,4.69
2,HESMVMFTDEFFQQYL,5.23
3,NKHDTEEFMVRTFLSE,6.48
4,AYVWDDWVWTSLPWVE,6.69
5,PFDAWPIGWEIQQQYF,8.91
6,EPYMIQVPWESHWDVH,9.25
7,HSEIWLMTYLDSLAMY,13
8,TQFNMHDEALFMTKLF,19.2
9,QERNHHDPHALWESLF,20.8
10,NPHSHQQFMQAVENHI,22.2

# Target: SUB1 58-127 PC4 (domain begin residue: 58, domain end residue: 127), P53999
# Assay: as above
# How it was run: as §1
row,Binder,phage ELISA signal ratio
1,DEEEWWWQFQSHQLPE,8.77

# Target: T4, TCEA2 231-299 TFIIS_C (domain begin residue: 231, domain end residue: 299), Q15560
# T4 chain: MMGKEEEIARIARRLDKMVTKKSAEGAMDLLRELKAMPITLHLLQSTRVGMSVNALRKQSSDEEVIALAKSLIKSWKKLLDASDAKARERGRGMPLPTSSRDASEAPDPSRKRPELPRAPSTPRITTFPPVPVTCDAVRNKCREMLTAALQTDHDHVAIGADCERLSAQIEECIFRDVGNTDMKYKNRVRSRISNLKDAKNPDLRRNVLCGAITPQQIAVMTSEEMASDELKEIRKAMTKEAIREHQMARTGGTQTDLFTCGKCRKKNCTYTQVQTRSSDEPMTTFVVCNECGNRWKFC
# Assay: as above
# How it was run: as §1
row,Binder,phage ELISA signal ratio
1,WAWEDMWFMEQLESTE,3.89
2,EQWTWEPMWEWMTITD,5.86

# Target: T5, TDRD1 261-449 TUDOR (domain begin residue: 261, domain end residue: 449), Q9BXT4
# T5 chain: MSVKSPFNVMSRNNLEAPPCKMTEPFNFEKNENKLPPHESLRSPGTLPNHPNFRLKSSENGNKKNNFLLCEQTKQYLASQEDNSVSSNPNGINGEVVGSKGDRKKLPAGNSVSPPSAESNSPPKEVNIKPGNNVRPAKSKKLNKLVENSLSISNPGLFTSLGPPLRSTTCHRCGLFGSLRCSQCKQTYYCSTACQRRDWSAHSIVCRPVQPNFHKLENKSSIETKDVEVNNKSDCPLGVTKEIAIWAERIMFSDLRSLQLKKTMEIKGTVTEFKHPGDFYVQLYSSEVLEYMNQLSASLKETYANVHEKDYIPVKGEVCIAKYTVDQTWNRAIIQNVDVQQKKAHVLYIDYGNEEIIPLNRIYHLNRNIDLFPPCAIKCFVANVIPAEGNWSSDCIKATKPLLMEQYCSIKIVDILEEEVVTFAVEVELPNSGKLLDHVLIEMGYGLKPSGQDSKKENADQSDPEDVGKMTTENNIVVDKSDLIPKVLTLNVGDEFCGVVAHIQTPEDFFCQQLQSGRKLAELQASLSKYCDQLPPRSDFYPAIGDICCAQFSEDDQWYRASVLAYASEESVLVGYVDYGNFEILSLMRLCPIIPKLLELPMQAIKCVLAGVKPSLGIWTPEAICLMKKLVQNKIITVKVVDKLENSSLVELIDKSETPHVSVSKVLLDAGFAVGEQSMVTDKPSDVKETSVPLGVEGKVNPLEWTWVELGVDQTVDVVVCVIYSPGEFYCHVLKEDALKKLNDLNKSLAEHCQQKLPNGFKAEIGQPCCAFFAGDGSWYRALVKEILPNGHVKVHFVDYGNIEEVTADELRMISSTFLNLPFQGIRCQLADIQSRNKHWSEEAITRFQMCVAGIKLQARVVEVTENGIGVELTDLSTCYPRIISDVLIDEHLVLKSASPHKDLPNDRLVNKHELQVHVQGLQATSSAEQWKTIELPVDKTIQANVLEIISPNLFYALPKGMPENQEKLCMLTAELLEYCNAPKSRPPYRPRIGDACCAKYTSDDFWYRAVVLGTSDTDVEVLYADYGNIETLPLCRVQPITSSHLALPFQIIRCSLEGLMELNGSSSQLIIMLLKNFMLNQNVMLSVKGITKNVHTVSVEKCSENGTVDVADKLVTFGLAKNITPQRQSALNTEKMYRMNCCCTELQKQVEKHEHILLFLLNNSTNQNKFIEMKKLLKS
# Assay: as above
# How it was run: as §1
row,Binder,phage ELISA signal ratio
1,IWDQWYEWNSEWDRLP,3.57
2,WNQWQEWTTDHGVLLE,7.12
3,MPLHEWEAGWPWEVVG,7.35
4,EMHWMDIWDSLLPESK,7.87
5,ELWQHWDMWNVEEPEF,7.88
6,EPGHWMEWIWDTIELE,9.32

# Target: T6, TDRKH 290-430 TUDOR+SNase (domain begin residue: 290, domain end residue: 430), Q9Y2W6
# T6 chain: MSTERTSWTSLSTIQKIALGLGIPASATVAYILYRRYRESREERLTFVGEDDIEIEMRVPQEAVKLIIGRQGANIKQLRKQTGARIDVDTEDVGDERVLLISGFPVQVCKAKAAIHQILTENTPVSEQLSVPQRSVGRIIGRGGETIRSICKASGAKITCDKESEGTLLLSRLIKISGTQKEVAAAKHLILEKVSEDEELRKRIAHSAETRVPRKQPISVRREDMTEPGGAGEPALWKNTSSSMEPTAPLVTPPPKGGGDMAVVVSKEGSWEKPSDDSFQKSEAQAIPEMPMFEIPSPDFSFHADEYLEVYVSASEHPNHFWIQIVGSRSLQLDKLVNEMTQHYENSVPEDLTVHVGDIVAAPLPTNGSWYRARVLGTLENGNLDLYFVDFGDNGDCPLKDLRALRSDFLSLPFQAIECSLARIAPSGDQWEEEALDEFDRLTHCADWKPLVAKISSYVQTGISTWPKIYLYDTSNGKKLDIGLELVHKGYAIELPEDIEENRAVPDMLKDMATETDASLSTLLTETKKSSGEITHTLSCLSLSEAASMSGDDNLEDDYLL
# Assay: as above
# How it was run: as §1
row,Binder,phage ELISA signal ratio
1,REMLDYYQGVWVPPVS,4.26
2,HELHGHLGPYGYPAGT,7.85
3,HEQNRMDVRNDGRTGF,8

# Target: T7, TERF1 58-268 TRF (domain begin residue: 58, domain end residue: 268), P54274
# T7 chain: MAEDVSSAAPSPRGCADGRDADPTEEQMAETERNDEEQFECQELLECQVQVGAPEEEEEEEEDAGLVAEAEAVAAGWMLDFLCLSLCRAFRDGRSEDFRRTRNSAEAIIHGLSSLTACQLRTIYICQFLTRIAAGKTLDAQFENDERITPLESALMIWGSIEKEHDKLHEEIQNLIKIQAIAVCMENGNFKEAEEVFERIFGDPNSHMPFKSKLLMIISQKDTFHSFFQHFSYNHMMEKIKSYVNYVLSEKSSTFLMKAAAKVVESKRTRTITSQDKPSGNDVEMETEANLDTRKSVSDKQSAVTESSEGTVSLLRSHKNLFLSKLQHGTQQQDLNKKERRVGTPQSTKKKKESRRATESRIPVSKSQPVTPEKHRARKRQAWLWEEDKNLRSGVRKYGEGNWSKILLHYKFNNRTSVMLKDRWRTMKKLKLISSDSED
# Assay: as above
# How it was run: as §1
row,Binder,phage ELISA signal ratio
1,EHSFLFEDWMWEGKDH,5.48
2,MLFDDEAMYNWQWHLM,12.2
3,LGHTTAEMIDYMELQW,15.3
4,SFPLEFTTDYMYNLMA,18.2

# Target: TLN1 309-401 IRS (domain begin residue: 309, domain end residue: 401), Q9Y490
# Sequence (Q9Y490 whole entry): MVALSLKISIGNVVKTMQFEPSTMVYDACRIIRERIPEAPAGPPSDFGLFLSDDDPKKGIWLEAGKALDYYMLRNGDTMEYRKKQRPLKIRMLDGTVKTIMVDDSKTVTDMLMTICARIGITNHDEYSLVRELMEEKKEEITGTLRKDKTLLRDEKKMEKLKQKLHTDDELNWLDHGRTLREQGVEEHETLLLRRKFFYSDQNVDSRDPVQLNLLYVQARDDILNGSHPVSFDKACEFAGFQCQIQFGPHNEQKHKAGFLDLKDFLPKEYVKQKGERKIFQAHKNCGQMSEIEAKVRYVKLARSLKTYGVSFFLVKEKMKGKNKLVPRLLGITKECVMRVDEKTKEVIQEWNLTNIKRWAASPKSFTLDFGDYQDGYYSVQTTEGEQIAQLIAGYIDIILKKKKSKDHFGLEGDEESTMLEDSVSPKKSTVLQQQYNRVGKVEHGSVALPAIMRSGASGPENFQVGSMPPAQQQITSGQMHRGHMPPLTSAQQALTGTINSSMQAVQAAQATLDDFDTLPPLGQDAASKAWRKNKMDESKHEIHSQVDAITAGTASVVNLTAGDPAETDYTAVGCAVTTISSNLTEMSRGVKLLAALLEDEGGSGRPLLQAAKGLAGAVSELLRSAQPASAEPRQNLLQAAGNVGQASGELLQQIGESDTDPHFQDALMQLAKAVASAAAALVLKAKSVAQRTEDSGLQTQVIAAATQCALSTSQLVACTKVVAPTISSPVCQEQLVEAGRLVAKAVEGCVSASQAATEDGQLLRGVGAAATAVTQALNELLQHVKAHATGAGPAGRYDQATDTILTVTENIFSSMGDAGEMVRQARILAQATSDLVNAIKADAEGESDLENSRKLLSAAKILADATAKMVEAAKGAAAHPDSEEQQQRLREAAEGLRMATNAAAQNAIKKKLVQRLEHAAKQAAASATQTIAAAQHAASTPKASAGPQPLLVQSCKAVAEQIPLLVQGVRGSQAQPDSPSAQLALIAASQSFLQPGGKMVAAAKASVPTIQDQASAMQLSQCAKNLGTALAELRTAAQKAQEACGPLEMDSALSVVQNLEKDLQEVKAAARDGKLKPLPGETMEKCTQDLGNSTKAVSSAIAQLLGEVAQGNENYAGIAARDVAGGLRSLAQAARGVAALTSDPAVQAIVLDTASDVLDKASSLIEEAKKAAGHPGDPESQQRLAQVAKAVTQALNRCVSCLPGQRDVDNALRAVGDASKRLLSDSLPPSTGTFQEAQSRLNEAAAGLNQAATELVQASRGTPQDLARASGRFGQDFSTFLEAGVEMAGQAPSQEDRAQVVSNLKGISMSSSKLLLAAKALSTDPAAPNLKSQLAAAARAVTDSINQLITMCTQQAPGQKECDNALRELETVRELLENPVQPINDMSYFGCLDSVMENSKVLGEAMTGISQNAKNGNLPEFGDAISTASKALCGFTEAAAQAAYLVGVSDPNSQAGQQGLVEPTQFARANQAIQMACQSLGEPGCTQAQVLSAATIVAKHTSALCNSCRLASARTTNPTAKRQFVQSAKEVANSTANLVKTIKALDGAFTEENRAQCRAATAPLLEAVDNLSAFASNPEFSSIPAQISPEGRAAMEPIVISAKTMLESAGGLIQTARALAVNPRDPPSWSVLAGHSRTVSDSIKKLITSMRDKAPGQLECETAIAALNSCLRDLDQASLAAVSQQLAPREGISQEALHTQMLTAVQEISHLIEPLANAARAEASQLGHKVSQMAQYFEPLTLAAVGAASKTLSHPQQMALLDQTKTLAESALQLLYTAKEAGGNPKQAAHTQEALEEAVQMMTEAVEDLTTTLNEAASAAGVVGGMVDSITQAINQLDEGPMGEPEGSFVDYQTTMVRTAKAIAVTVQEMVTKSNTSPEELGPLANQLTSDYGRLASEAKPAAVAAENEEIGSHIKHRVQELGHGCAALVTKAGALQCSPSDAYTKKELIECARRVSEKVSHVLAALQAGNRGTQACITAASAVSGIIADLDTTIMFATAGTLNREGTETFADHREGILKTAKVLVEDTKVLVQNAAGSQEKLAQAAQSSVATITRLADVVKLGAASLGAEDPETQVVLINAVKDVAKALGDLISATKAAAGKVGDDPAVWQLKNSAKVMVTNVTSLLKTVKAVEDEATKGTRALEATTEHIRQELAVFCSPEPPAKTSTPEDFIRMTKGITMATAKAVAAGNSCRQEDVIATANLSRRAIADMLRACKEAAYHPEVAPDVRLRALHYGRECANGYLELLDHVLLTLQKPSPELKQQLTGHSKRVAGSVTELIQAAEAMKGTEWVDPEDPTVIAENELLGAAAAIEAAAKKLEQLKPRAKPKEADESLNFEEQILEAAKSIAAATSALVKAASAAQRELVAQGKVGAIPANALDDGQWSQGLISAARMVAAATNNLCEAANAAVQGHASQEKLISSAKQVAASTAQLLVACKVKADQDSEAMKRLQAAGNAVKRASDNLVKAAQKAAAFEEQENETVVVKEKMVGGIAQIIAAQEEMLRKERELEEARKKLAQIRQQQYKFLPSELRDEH
# Assay: as above
# How it was run: as §1
row,Binder,phage ELISA signal ratio
1,EFTMNWQYPTQYNFIQ,15.3
2,PNVGEWQYNLSYIWEM,15.5
3,VETQWEQWQEYGLKFS,16.2

# Target: TLN2 312-417 IRS (domain begin residue: 312, domain end residue: 417), Q9Y4G6
# Sequence (Q9Y4G6 whole entry): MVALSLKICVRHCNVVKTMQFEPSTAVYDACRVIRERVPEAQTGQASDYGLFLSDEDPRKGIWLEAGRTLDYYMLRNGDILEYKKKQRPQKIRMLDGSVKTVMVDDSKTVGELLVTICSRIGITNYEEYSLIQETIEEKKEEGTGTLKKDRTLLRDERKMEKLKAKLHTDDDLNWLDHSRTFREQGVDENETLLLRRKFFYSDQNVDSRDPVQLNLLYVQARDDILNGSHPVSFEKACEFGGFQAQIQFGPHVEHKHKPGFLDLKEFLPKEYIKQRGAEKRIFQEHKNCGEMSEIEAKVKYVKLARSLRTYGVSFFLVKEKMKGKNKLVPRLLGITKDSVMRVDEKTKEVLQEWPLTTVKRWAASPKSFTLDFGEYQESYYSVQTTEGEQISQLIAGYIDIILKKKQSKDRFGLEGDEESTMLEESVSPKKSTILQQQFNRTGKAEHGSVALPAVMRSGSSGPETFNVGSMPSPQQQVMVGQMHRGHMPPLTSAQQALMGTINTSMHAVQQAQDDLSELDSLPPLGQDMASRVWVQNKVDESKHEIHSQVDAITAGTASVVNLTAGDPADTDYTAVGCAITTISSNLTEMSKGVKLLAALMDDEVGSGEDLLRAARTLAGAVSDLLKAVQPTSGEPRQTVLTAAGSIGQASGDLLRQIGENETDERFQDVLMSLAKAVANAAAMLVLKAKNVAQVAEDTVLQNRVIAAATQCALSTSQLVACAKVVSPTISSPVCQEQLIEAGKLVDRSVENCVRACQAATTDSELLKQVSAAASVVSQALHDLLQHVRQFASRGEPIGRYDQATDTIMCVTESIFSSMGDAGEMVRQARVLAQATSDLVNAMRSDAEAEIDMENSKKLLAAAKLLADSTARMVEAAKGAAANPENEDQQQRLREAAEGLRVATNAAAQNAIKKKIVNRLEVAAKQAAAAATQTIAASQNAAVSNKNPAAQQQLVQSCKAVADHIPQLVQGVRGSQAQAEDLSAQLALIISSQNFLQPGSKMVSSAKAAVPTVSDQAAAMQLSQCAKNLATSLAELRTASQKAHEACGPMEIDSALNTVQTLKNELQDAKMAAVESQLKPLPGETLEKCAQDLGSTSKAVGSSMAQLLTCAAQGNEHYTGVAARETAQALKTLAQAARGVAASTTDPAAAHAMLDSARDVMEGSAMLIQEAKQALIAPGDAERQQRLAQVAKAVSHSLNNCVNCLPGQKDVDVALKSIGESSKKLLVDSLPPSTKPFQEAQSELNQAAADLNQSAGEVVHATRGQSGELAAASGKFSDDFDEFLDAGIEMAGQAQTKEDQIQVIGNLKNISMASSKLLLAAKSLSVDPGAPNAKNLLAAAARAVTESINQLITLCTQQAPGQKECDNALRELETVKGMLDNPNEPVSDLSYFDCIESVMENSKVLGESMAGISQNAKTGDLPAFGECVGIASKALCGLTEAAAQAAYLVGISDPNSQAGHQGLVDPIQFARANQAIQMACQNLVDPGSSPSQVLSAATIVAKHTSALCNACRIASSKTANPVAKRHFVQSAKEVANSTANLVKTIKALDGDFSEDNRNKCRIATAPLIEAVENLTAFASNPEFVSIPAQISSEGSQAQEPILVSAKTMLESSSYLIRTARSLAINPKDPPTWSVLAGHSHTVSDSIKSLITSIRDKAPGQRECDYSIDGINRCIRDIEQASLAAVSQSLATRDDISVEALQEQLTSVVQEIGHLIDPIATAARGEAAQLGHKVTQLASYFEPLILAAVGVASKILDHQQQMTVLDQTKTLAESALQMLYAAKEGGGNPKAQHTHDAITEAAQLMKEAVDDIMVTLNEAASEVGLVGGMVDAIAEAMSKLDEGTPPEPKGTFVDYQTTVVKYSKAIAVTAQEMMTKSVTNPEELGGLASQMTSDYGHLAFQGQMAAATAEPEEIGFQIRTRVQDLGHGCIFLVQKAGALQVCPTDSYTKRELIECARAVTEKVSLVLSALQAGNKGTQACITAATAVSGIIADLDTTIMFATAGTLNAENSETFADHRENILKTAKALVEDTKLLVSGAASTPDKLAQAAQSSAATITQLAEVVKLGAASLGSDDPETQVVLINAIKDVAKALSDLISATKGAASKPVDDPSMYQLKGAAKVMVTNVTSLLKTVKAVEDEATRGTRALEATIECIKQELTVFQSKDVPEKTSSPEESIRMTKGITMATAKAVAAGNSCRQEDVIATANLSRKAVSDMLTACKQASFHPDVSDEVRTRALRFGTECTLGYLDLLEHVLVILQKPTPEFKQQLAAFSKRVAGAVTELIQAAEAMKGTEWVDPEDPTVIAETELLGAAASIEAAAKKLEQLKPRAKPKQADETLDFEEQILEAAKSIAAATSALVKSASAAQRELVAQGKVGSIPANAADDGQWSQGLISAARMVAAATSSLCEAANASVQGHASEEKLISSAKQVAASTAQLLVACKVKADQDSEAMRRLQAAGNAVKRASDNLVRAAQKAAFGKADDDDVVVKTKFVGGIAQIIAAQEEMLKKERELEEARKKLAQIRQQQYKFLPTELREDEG
# Assay: as above
# How it was run: as §1
row,Binder,phage ELISA signal ratio
1,QNNFIQLQEWHWLEGW,11.2
2,VENVYYGPYQWEGSFQ,15.4
3,WDLNAQVEHMWQYGIA,15.9
4,NENGSYEEHLAWTWGF,17.6
5,MEWVEVYTKTDYAFPP,17.8
6,DMVWTNSFLHSHSQLV,19.5
7,NQDRVWVGNSAFKSPD,22
